Drawing on PubChem BioAssay (EPA / NIEHS), this text covers outcome and AC50 for 28 compounds.

The source made the active and inactive calls. Rule for the calls: active = hit-call score of the fitted dose curve at least 0.9, where 1 is the maximum; inactive = score below 0.9.

A short description of the experiment: CCTE_Shafer_MEA_acute_synchrony_index: CCTE's Neural Acute Assay for Synchrony, Shafer Lab (AID 2284027).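 Note: fitted for loss of signal so actives lower synchrony relative to DMSO.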 As for the experimental part:
CCTE_Shafer_MEA_acute assay is conducted using Axion Biosystems 48 well microelectrode array (MEA) plates and Maestro recording system. Each well of the MEA plate contains a grid of 16 microelectrodes embedded in the culture surface. Electrically active cells, such as neurons, can be cultured over the electrodes, and electrical activity in these cells can be recorded extracellularly. The spontaneous firing of neurons is captured from each electrode on a microsecond timescale providing both temporally and spatially precise data. […] The CCTE_Shafer_MEA_acute assay uses primary cultures of rat cortical neurons. As these cultures mature over time, neural networks develop functional activity and form cohesive networks in which electrical activity can be highly coordinated. Baseline 40-minute recordings are made on days post-plating 13 or 15, followed by a secondary 40-minute recording after chemical exposure.CCTE_Shafer_MEA_acute_synchrony_index is a component of the CCTE_Shafer_MEA_acute assay. It measures the synchrony of the neural network as a unitless measure between 0 (low synchrony) to 1 (high synchrony) during a recording in a microelectrode array (MEA) using Axion Biosystems Maestro 768 channel amplifier with the AxIS adaptive spike detector. The recordings before and after chemical treatment are used to calculate a percent change in the synchrony index in each well.Data from the assay component CCTE_Shafer_MEA_acute_synchrony_index was analyzed into 1 assay endpoint. This assay endpoint, CCTE_Shafer_MEA_acute_synchrony_index, was analyzed in the negative analysis fitting direction relative to DMSO as the negative control and baseline of activity. Using a type of functional reporter, gain or loss-of-signal activity can be used to understand electrical activity.
Spontaneous activity in the cortical cultures was recorded using an Axion Biosystems Maestro 768 channel amplifier and Axion Integrated Studios (AxIS) v1.8 (or later) software. The amplifier recorded from all channels simultaneously (gain = 1200 x; sampling rate = 12.5 kHz/channel): raw signals were filtered with a Butterworth band-pass filter (300-5000 Hz), which filters out slower local field potentials leaving only fast potentials, i.e., "spikes", arising from extracellular currents associated with action potentials (Pine 2006; Wheeler and Nam 2011). On-line spike detection of filtered signals was conducted with the AxIS adaptive spike detector, using a threshold of 8x the root mean squared (rms) noise on each channel. Any electrodes with rms noise levels greater than 5 uV were grounded (e.g., no data were recorded). Once grounded, an electrode was grounded for the duration of the experiment. All recordings were conducted at 37 C. Wells were deemed usable if on the day of the exposure >/= 10 electrodes were active (defined as >/= 5 spikes/min). On DIV 13 or 15, a minimum of three wells from one cortical culture preparation were treated with each compound (0.03-40 uM). Prior to recording baseline activity, each mwMEA plate was placed in the Maestro at 37 C and allowed to sit for 20 min while firing rates stabilized. Baseline activity (40 min) was recorded before the addition of each compound. An additional 40 min of spontaneous activity was recorded in the presence of each compound. Changes in network parameters relative to baseline were assessed following compound treatment.
Turning to `CCN(CC)CCOc1ccc(C(=C(Cl)c2ccccc2)c2ccccc2)cc1`, the call was inactive. Regarding `OCC(CO)n1cnc(-c2ccc(F)cc2)c1-c1ccnc(Oc2ccccc2)n1`, the compound was classed as inactive.

`c1ccc2occc2c1`: the result was inactive. Consider `CCCC(=O)O`, for which the outcome was inactive. The same measure, in the same setting: with `COc1ccc(OC(F)(F)F)cc1CN[C@H]1CCCN[C@H]1c1ccccc1` the entry was “inactive”; with `CC(N)=O`, “inactive”.

Usually AC50 stands for the concentration giving half of the maximal activity seen. As to `O=C1OC(c2ccc(O)cc2)(c2ccc(O)cc2)c2ccccc21`, the AC50 is 28.5 µM (active). Still for that read-out and setting: under `Cc1c(C)c2c(c(C)c1O)CCC(C)(COc1ccc(CC3SC(=O)NC3=O)cc1)O2` (stereo not drawn) stands 35.5 µM (active). On to `CCCCC(CC)COP(=O)(OCC(CC)CCCC)OCC(CC)CCCC` (stereo not drawn), for which the result was inactive. Turning to `COC(=O)[C@H]1[C@H]2C[C@@H]3c4[nH]c5cc(OC)ccc5c4CCN3C[C@H]2C[C@@H](OC(=O)c2cc(OC)c(OC)c(OC)c2)[C@@H]1OC`, the half-maximal activity concentration (AC50) was 4.97 µM (active). In the case of `NC(=Nc1ccccc1)Nc1ccccc1`, the call was inactive. Take `Nc1nc(=S)c2[nH]cnc2[nH]1`: the AC50 is 3.98 µM (active).

In the case of `Cc1ccc(-c2cc(C(F)(F)F)nn2-c2ccc(S(N)(=O)=O)cc2)cc1`, the compound was classed as inactive. `CSc1ccc(Oc2ccc(S(N)(=O)=O)cc2CN(C)C)cc1C`: the AC50 is 31.3 µM (active). Take `Cc1ccc(C(C)(C)C)c(O)c1`: the call was inactive. For `O=C(O)CN(CC(=O)O)CC(=O)O`, the call was inactive. The same measure, in the same setting: with `CC(C)NCC(O)c1ccc(O)c(O)c1` (stereo not drawn) the entry was “inactive”; with `Oc1ccc(O)cc1`, “inactive”; with `CC(C)COC(=O)CCCCC(=O)OCC(C)C`, “inactive”.

Regarding `C/C=C/c1ccc(OC)cc1`, the compound was called inactive.

Consider `O=C(N[C@@H](c1ccccc1)[C@@H]1CCCCN1)c1cccc(C(F)(F)F)c1Cl`, for which the AC50 was 5 µM (active). Consider `CCc1cc(C2=C(C(=O)O)N(c3ccccc3C(F)(F)F)S(=O)(=O)c3ccccc32)cc2c1OCO2`, for which the compound was classed as inactive.

`Cc1cc(Cc2ccc(N)c(C)c2)ccc1N`: the half-maximal activity concentration (AC50) is 20 µM (active). Consider `CN(C)C(=O)NC1(c2ccccc2)CCN(CC[C@@]2(c3ccc(F)c(F)c3)CN(C(=O)c3ccccc3)CCO2)CC1`, for which the compound was called inactive. Regarding `CC1=C(C)S(=O)(=O)CCS1(=O)=O`, the outcome was inactive. As for `CN(C)CCCN1c2ccccc2Sc2ccc(Cl)cc21`, the AC50 was 32.2 µM (active). With `Cc1cc(SC2=C(O)C[C@@](CCc3ccc(N)cc3)(C(C)C)OC2=O)c(C(C)(C)C)cc1CO`, the result was inactive. Take `CN(C)C(=O)NC1(c2ccccc2)CCN(CCC[C@]2(c3ccc(Cl)c(Cl)c3)CCCN(C(=O)c3ccccc3)C2)CC1`: the AC50 was 6.12 µM (active).
